Experimental data: PubChem BioAssay AID720517 (National Center for Advancing Translational Sciences (NCATS), 2013)
Results filed as inconclusive are left out. Activity calls are given as the source filed them. Calls come from the whole dose curve; as a rule, active = well fitted activation curve with a large enough effect; inconclusive = small, poorly fitted or top-dose-only effect; inactive = flat fitted curve, though single readings scatter.

experiment: qHTS for Inhibitors of Cell Surface uPA Generation: FP59 Counterscreen for Cherry-picked Compounds; conditions: FP59 anthrax toxin cytotoxicity counterscreen, cells; series mostly up to 115 µM; activity (protection from FP59): at the top concentration; note: 0% is about no effect

Structure (SMILES) | activity (protection from FP59)
COc1ccc(CC(=O)OCC(=O)NNC(=O)c2ccccc2)cc1 | -1.53% (inactive)
[N-]=[N+]=NC1C[C@H](n2ccc(=O)[nH]c2=O)O[C@@H]1CO (some centres not stated) | -1.11% (inactive)
O=C1NC(CCc2ccccc2)C(=O)N1Cc1ccccc1Cl (configuration not stated) | 0.227% (inactive)
CCOc1ccc(-n2cnc3scc(-c4ccc(OC)c(OC)c4)c3c2=O)cc1 | -1.49% (inactive)
COc1cc(NC(=O)CSc2nnc3ccc(-c4ccncc4)nn23)cc(OC)c1 | -1.37% (inactive)
CCN(CC)S(=O)(=O)c1ccc(C(=O)Nc2nnc(COC)o2)cc1 | -0.922% (inactive)
Cc1ccc(C)c(S(=O)(=O)Nc2ccccc2C(=O)Nc2cc(C)on2)c1 | -0.926% (inactive)
CC(C)Cn1cnc2c1c(=O)[nH]c(=O)n2Cc1ccccc1 | -1.24% (inactive)
COCCN(C(=O)c1ccc(OC2CCN(S(=O)(=O)N(C)C)CC2)cc1)C(C)C | -1.51% (inactive)
Cn1c(=O)c2c(ncn2CCO)n(C)c1=O | -0.875% (inactive)
Cc1cc(C)nc(NC(=O)CSc2nccc(C)n2)n1 | -1.55% (inactive)
O=C(CSc1nncs1)NC(=O)NCc1ccco1 | -1.2% (inactive)
CC(O)[C@H]1CNC(=O)C(=O)N1CCc1cccc(F)c1 (some centres not stated) | -1.32% (inactive)
COCCCN1CC23C=CC(O2)C(C(=O)O)C3C1=O (configuration not stated) | -1.37% (inactive)
CN(CC(=O)N(C)CC(=O)Nc1c(Cl)cccc1Cl)Cc1ccccc1F | -1.27% (inactive)
Cc1ccccc1C(=O)Nc1ccccc1N1CCCCC1 | -0.905% (inactive)
Cc1ccc(C)c(NC(=O)CCN2CCN(c3ccccc3F)CC2)c1 | -1.28% (inactive)
Cc1cc(-c2ccccc2)nc(N/N=C/c2ccc(N(C)C)cc2)n1 | -1.45% (inactive)
COc1ccccc1CNC(=O)CCCn1nc(C)c2c(C)n(-c3ccccc3)nc2c1=O | -1.42% (inactive)
COc1ccc(S(=O)(=O)N2CCOCC2)cc1NC(=O)CN1C(=O)NC2(CCCC2)C1=O | -1.31% (inactive)
O=C(CSc1ccc(Cl)cc1)Nc1ccc(C2SCCS2)cc1 | -1% (inactive)
O=C(Nn1cnnc1)c1ccc(Cl)cc1 | -1.44% (inactive)
